Data taken from PubChem BioAssay AID602329 (Broad Institute, 2012).
The whole screen tested about 360,000 compounds, of which about 510 (0.14%) were called active. The list comes from a sample in which actives are over-represented; it also holds similar structures and randomly drawn compounds. A number with no mark means an inactive call.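 The calls were made as follows: active = mean normalized replicate activity at least 40 and at least half of replicates scoring 40 or more; inconclusive = only one of the two criteria met; inactive = mean below 40 and under half of replicates reaching 40.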

Target: DNA repair and recombination protein RAD54-like (Homo sapiens) (UniProt Q92698)
Sequence (Q92698 whole entry, looked up): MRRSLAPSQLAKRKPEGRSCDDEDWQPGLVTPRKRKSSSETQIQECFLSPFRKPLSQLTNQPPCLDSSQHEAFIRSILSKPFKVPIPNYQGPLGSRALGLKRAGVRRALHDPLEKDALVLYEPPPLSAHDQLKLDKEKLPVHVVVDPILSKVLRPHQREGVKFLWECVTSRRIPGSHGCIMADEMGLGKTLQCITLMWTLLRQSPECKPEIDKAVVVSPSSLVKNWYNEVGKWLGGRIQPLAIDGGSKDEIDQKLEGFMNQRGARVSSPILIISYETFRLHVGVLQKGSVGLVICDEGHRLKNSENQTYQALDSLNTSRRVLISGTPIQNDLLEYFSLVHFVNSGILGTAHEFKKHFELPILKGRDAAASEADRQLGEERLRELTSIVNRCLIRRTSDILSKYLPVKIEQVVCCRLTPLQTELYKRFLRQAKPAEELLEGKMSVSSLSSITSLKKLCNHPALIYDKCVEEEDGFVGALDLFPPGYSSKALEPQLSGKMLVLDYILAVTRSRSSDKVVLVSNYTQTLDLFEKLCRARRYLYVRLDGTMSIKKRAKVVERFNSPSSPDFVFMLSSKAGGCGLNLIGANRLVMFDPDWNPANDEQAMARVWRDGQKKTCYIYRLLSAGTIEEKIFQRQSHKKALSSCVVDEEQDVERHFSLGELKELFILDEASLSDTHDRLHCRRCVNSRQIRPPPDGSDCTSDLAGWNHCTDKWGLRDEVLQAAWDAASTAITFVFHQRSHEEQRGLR
Assay: RAD54 Holliday junction migration blockers – biochemical, fluorescence, single point, primary screen (AID 602329);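 also: 0% = median of neutral control wells and 100% = median of positive control wells; inhibitors cause a drop in the FAM fluorescence signal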
Conditions: RAD54 Holliday junction branch migration, FAM/BHQ fluorescence; at 10.4 µM; stronger effect = higher value

Compound | inhibition
COC(=O)[C@@H]1[C@@H](CO)[C@@H]2Cn3c(ccc(C4=CCCCC4)c3=O)[C@H]1N2CC1CC1 | -6.66%
COC(=O)[C@H]1[C@H](CO)[C@H]2Cn3c(ccc(-c4cccc(F)c4)c3=O)[C@@H]1N2Cc1ccccc1 | 9.7%
COc1cccc(-c2nc3ccc(N4CCN(C)CC4)cc3[nH]2)c1 | 19.3%
COc1cccc(-c2ccc3n(c2=O)C[C@@H]2[C@@H](CO)[C@H](C(=O)O)[C@H]3N2C(=O)c2cnccn2)c1 | -0.151%
C[C@H](CO)N1C[C@H](C)[C@H](CN(C)C(=O)Oc2ccc3ccccc3c2)OCc2cnnn2CCCC1=O | -17.1%
O=C(O)[C@H]1[C@H](CO)[C@H]2Cn3c(ccc(-c4ccccc4)c3=O)[C@@H]1N2S(=O)(=O)c1ccccc1F | 6.58%
O=C(O)[C@@H]1[C@@H](CO)[C@@H]2Cn3c(ccc(-c4ccccc4F)c3=O)[C@H]1N2C(=O)c1cccnc1 | -3.76%
CN1CCN(c2cc(N3CCNCC3)ccc2[N+](=O)[O-])CC1 | 68% (active)
CCOc1cccc(=NC2CCCCC2)c2c(C)[nH]c(C)c12 | 76.8% (active)
COC(=O)[C@H]1[C@H](CO)[C@H]2Cn3c(ccc(C4=CCCC4)c3=O)[C@@H]1N2C(=O)CC1CC1 | 1.44%
